Assay results from PubChem BioAssay (Tox21).
Values joined by “and” are separate entries in the source; they are usually repeats but may differ in a detail not shown here. Equal entries are not always repeated. Inconclusive results are not listed. A call without a number means that no potency is given here. Some compounds were tested as several samples or in several runs, with calls that do not always agree. Active and inactive are the calls of the source. Unless noted, calls follow the shape of the dose curve; as a rule, active = well fitted curve in the direction sought with a large enough effect in the repeat runs; inconclusive = weak or mixed curves; inactive = no such curve, though single readings can be large; an effect the other way counts as inactive or inconclusive. Non-standard residues stand in square brackets, D forms with d. Residues, ends and D or L forms follow the SMILES beside them. Orn = NCCC[C@H](N)C(=O)O

What was measured:
[1] = qHTS assay to identify small molecule antagonists of the glucocorticoid receptor (GR) signaling pathway - cell viability counter screen (AID 720693); also: nearly all actives have a fitted effect of over 55% in size; also: potency is read from the fitted curve at half-maximal effect
[2] = qHTS assay for identifying genotoxic compounds that show differential cytotoxicity against isogenic chicken DT40 cell lines with known DNA damage response pathways - wild type cell line (AID 743012); also: nearly all actives have a fitted effect of over 60% in size; also: potency is read from the fitted curve at half-maximal effect
How it was run: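 Using parental DT40 (300 cells/well), compounds delivered in DMSO incubate 40 h at 37 C/5% CO2. CellTiter-Glo reagent then stands 30 min at room temperature, and luminescence gives cell viability.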

[3] = qHTS assay for identifying genotoxic compounds that show differential cytotoxicity against isogenic chicken DT40 cell lines with known DNA damage response pathways - Rev3 mutant cell line (AID 743014); also: nearly all actives have a fitted effect of over 55% in size; also: potency is read from the fitted curve at half-maximal effect
[4] = qHTS assay for identifying genotoxic compounds that show differential cytotoxicity against isogenic chicken DT40 cell lines with known DNA damage response pathways - Rad54/Ku70 mutant cell line (AID 743015); also: nearly all actives have a fitted effect of over 60% in size; also: potency is read from the fitted curve at half-maximal effect
[5] = qHTS assay to identify small molecule antagonists of the androgen receptor (AR) signaling pathway - cell viability counter screen (AID 743033; also: nearly all actives have a fitted effect of over 45% in size; also: potency is read from the fitted curve at half-maximal effect)
[6] = biological target: Androgen receptor (Homo sapiens) (UniProt P10275); assay: qHTS assay to identify small molecule antagonists of the androgen receptor (AR) signaling pathway (AID 743035; active = well fitted inhibition curve with a large enough effect in the signal ratio in the repeat runs, not every such curve was filed as active; the % refers to the signal ratio)
Sequence of Androgen receptor (Homo sapiens) (P10275 whole entry, looked up): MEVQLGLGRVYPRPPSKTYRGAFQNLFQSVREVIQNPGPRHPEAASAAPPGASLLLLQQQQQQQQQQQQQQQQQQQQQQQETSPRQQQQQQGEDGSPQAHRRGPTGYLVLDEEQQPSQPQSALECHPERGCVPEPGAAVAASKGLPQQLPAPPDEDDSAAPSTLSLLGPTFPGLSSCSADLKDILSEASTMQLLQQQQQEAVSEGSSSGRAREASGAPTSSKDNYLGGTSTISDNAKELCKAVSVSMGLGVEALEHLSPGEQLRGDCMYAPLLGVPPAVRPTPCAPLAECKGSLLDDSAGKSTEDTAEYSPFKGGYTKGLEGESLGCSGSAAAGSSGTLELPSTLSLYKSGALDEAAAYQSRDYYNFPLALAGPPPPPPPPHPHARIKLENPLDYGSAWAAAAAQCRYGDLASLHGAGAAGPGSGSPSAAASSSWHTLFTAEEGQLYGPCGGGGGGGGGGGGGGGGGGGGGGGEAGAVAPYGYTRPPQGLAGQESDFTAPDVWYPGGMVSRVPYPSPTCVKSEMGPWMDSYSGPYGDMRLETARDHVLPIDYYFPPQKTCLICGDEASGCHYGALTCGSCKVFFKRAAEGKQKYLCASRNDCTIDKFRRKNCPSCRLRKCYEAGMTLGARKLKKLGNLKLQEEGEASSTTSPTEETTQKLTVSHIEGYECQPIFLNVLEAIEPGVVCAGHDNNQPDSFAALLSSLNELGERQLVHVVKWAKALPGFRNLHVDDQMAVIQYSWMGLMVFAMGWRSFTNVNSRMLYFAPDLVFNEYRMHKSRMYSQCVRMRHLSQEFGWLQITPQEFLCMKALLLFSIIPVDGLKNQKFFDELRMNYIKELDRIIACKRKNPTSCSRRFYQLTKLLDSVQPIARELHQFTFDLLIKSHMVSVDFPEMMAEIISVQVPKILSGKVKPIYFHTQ
How it was run: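 Using qHTS, AR-UAS-bla GripTite HEK293 cells received compound, then R1881, and were cultured 16 h at 37C/5% CO2 before a 2 h room-temperature LiveBLAzer B/G FRET substrate step and fluorescence measurement.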

[7] = biological target: Androgen receptor (Homo sapiens) (UniProt P10275); assay: qHTS assay to identify small molecule agonists of the androgen receptor (AR) signaling pathway using the MDA cell line (AID 743040; also: nearly all actives have a fitted effect of over 20% in size)
How it was run: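 After a 5 h incubation at 37C and 0% CO2, MDA-kb2 reporter cells were dosed with compounds in DMSO and kept 16 h under the same conditions. Luciferase activity was then read as luminescence with ONE-Glo.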

[8] = qHTS assay to identify small molecule antagonists of the androgen receptor (AR) signaling pathway using the MDA cell line - cell viability counter screen (AID 743041; also: nearly all actives have a fitted effect of over 45% in size; also: potency is read from the fitted curve at half-maximal effect)
How it was run: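 R1881-driven MDA-kb2 AR-luc cells, 3,000/well, were dosed with library compounds for 16 h; cell health came from CellTiter-Fluor fluorescence in the reporter wells.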

[9] = biological target: Androgen receptor (Homo sapiens) (UniProt P10275); assay: qHTS assay to identify small molecule antagonists of the androgen receptor (AR) signaling pathway using the MDA cell line (AID 743042; also: nearly all actives have a fitted effect of over 55% in size; also: potency is read from the fitted curve at half-maximal effect)
How it was run: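 Antagonist mode: compounds plus R1881 agonist added to MDA-kb2 AR-luc cells, incubated 16 h at 37C. Luciferase reporter luminescence quantified, with multiplexed CellTiter-Fluor readout for cell viability.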

[10] = biological target: Androgen receptor (Homo sapiens) (UniProt P10275); assay: qHTS assay to identify small molecule agonists of the androgen receptor (AR) signaling pathway (AID 743036; active = well fitted activation curve with a large enough effect in the signal ratio in the repeat runs, with a control signal flat, not every such curve was filed as active; the % refers to the signal ratio)
How it was run: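 Screening used 2,000 AR-bla HEK293 cells per well, treated 16 h at 37C with test compounds in DMSO alongside positive and DMSO-only controls; beta-lactamase activity was then read by LiveBLAzer B/G FRET fluorescence after 2 h at room temperature.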

Compound	Potency [1]	Potency [2]	Potency [3]	Potency [4]	Potency [5]	Potency [6]	Potency [7]	Potency [8]	Potency [9]	Potency [10]
CC[C@@]1([C@@H]2O[C@@H]([C@H]3O[C@@](O)(CO)[C@H](C)C[C@@H]3C)C[C@@H]2C)CC[C@H]([C@]2(C)CC[C@]3(C[C@H](O)[C@@H](C)[C@@H]([C@@H](C)[C@@H](OC)[C@H](C)C(=O)O)O3)O2)O1 (stereo in doubt)	inactive	473 nM (active) and 531 nM (active)	376 nM (active) and 531 nM (active)	531 nM (active) and 596 nM (active)						
COc1c(O)cc2c(c1O)[C@@H]1O[C@H](CO)[C@@H](O)[C@H](O)[C@H]1OC2=O	inactive	inactive	inactive	inactive	inactive	inactive	inactive	inactive	inactive	
O=C(O)COc1ccc(C(=O)c2cccs2)c(Cl)c1Cl	inactive	inactive	inactive	inactive	inactive	inactive	inactive	inactive	inactive	
O=C(O)CCCC/C=C(\c1ccccc1)c1cccnc1	inactive	inactive	inactive	inactive	inactive			inactive		
CSCC[C@H](NC(=O)[C@H](Cc1ccc(OS(=O)(=O)O)cc1)NC(=O)[C@@H](N)CC(=O)O)C(=O)NCC(=O)N[C@@H](Cc1c[nH]c2ccccc12)C(=O)N[C@@H](CCSC)C(=O)N[C@@H](CC(=O)O)C(=O)N[C@@H](Cc1ccccc1)C(N)=O	inactive	inactive	inactive	inactive	inactive			inactive		
CCCCCCCCCCCC[n+]1ccc2ccccc2c1	9.52 µM (active)	0.168 µM (active)	0.298 µM (active)	0.266 µM (active)	3.01 µM (active)			5.96 µM (active)		
Cc1cnc(C(=O)O)c[n+]1[O-]	inactive	inactive	inactive	inactive	inactive			inactive		
CO[C@H](C(=O)[C@@H](O)[C@@H](C)O)C1Cc2cc3cc(O[C@H]4C[C@@H](O[C@H]5C[C@@H](O)[C@H](O)[C@@H](C)O5)[C@@H](O)[C@@H](C)O4)c(C)c(O)c3c(O)c2C(=O)[C@H]1O[C@H]1C[C@@H](O[C@H]2C[C@@H](O[C@H]3C[C@](C)(O)[C@H](O)[C@@H](C)O3)[C@H](O)[C@@H](C)O2)[C@H](O)[C@@H](C)O1 (stereo partly drawn)	1.34 µM (active)	94.4 nM (active) and 47.3 nM (active)	84.1 nM (active) and 37.6 nM (active)	75 nM (active) and 33.5 nM (active)	inactive		inactive	inactive	473 nM (active) and 266 nM (active)	
CCCOC(=O)c1ccc(O)cc1	inactive	inactive	inactive and 68.6 µM (active)	inactive and 65.5 µM (active)	inactive			inactive		
CCC1OC(=O)C[C@@H](O)[C@H](C)[C@@H](O[C@@H]2O[C@H](C)C[C@H](N(C)C)[C@H]2O)[C@@H](CC=O)C[C@@H](C)C(=O)/C=C/[C@]2(C)OC2C1C (stereo partly drawn)	inactive	11.9 µM (active) and 4.73 µM (active)	21.1 µM (active) and 8.41 µM (active)	16.8 µM (active) and 7.5 µM (active)	inactive		inactive	inactive	26.6 µM (active) and 23.7 µM (active)	inactive
CN(C[C@@H](CC[N+]12CCC(C3CCCCC3)(CC1)CC2)c1ccc(Cl)c(Cl)c1)C(=O)c1cc(C(F)(F)F)cc(C(F)(F)F)c1	17.4 µM (active)	6.86 µM (active)	9.69 µM (active)	8.63 µM (active)	19.5 µM (active)		inactive	61.1 µM (active)	54.5 µM (active)	
NC[C@H]1O[C@H](O[C@H]2[C@H](O)[C@@H](O[C@H]3O[C@H](CO)[C@@H](O)[C@H](N)[C@H]3O)[C@H](N)C[C@@H]2N)[C@H](N)C[C@@H]1O	inactive	inactive	inactive	inactive	inactive			inactive		
COc1cc(/C=C/C(=O)CC(=O)/C=C/c2ccc(O)c(OC)c2)ccc1O	inactive	8.41 µM (active) and 21.1 µM (active) and 17.3 µM (active)	11.9 µM (active) and 12.3 µM (active)	10.6 µM (active) and 26.6 µM (active) and 10.9 µM (active)	inactive and 43.9 µM (active)		inactive	inactive	26.6 µM (active) and inactive and 13.8 µM (active)	
C=CC(N)CCC(=O)O (stereo not drawn)	inactive	inactive	inactive	inactive	inactive			inactive		
O=C(Cn1cnnn1)N[C@@H]1C(=O)N2C(C(=O)O)=C(CSc3nncs3)CS[C@H]12	inactive	inactive	inactive	inactive	inactive			inactive		
CCN(CC)CCOC[C@H]1O[C@@H](O)[C@H](OCCN(CC)CC)[C@@H](O)[C@@H]1O	inactive	inactive	inactive	inactive	inactive			inactive		
CC(C)(COP(=O)(O)OP(=O)(O)OC[C@H]1O[C@@H](n2cnc3c(N)ncnc32)[C@H](O)[C@@H]1OP(=O)(O)O)C(O)C(=O)NCCC(=O)NCCS (stereo partly drawn)	inactive	inactive	inactive	inactive	inactive			inactive		
NCC[C@H](O)C(=O)N[C@@H]1C[C@H](N)[C@@H](O[C@H]2O[C@H](CN)CC[C@H]2N)[C@H](O)[C@H]1O[C@H]1O[C@H](CO)[C@@H](O)[C@H](N)[C@H]1O	inactive	inactive	inactive	inactive	inactive			inactive		
CC[N+](CC)(CC)CCC(O)(c1ccccc1)C1CCCCC1 (stereo not drawn)	inactive	inactive	inactive	inactive	inactive			inactive		
C=C1[C@H](CO)[C@@H](O)C[C@@H]1n1cnc2c(=O)[nH]c(N)nc21	inactive	0.0237 µM (active)	0.0237 µM (active)	0.0335 µM (active)	inactive		inactive	inactive	inactive	inactive
N#Cc1nc(Cl)c(Cl)c(Cl)c1Cl	19.5 µM (active)	1.54 µM (active)	1.72 µM (active)	1.54 µM (active)	9.77 µM (active)		inactive	30.6 µM (active)	6.86 µM (active)	
OCC1(CO)COC(C(Cl)(Cl)Cl)OC1	inactive	inactive	inactive	inactive	inactive			inactive		
O=C(CCCN1CCN2CCCC2C1)c1ccc(F)cc1 (stereo not drawn)	inactive	11.9 µM (active)	2.11 µM (active)	8.41 µM (active)	inactive			inactive		

Compound	Potency [1]	Potency [2]	Potency [3]	Potency [4]	Potency [5]	Potency [6]	Potency [7]	Potency [8]	Potency [9]	Potency [10]
CO/N=C(\C(=O)N[C@@H]1C(=O)N2C(C(=O)[O-])=C(C[n+]3ccc(N)n3CCO)CS[C@H]12)c1csc(N)n1	inactive	inactive	inactive	inactive	inactive			inactive		
Cc1ncc(C[n+]2csc(CCOP(=O)(O)O)c2C)c(N)n1	inactive	inactive	inactive	inactive	inactive			inactive		
CC[C@@H](C)[C@H](N)C(=O)O	inactive	inactive	inactive	inactive	inactive			inactive		
CNC(=O)OCc1cccc(COC(=O)NC)n1	inactive	inactive	inactive	inactive	inactive			inactive		
FC(F)(F)COCC(F)(F)F	inactive	inactive	inactive	inactive	inactive			inactive		
O=C(N[C@H](CO)[C@H](O)c1ccc([N+](=O)[O-])cc1)C(Cl)Cl	inactive	5.96 µM (active) and 15.4 µM (active)	7.5 µM (active) and 17.2 µM (active)	8.41 µM (active) and 19.7 µM (active)	inactive			inactive		
CC/C(=C(/CC)c1ccc(OP(=O)(O)O)cc1)c1ccc(OP(=O)(O)O)cc1	inactive	inactive	inactive	inactive	inactive			inactive		
NCC(O)CC(=O)O (stereo not drawn)	inactive	inactive	inactive	inactive	inactive			inactive		
CC(C)C[C@@H]1NC(=O)[C@H](CCCN)NC(=O)[C@H](C(C)C)NC(=O)[C@@H]2CCCN2C(=O)[C@@H](Cc2ccccc2)NC(=O)[C@H](CC(C)C)NC(=O)[C@H](CCCN)NC(=O)[C@H](C(C)C)NC(=O)[C@@H]2CCCN2C(=O)[C@@H](Cc2ccccc2)NC1=O (cyclo(V[Orn]L[dF]PV[Orn]L[dF]P))	19 µM (active)	0.376 µM (active)	0.075 µM (active)	0.0944 µM (active)	2.68 µM (active)			1.97 µM (active)		
CC1(C)S[C@@H]2[C@H](NC(=O)[C@H](N)c3ccc(O)cc3)C(=O)N2[C@H]1C(=O)O	inactive	inactive	inactive	inactive	inactive		inactive	inactive		inactive
CN(Cc1ccccc1)Cc1ccccc1	inactive	inactive	inactive	inactive	inactive			inactive		
CCOc1ccc(S(=O)(=O)O)c2cccnc12	inactive	inactive	inactive	inactive	inactive			inactive		
O=C(CCCCCCCCc1cccnc1)N1CCC(C=C(c2ccccc2)c2ccccc2)CC1	34.7 µM (active)	48.6 µM (active)	24.3 µM (active)	24.3 µM (active)	inactive		inactive	inactive	inactive	inactive
CC(=O)OCC(=O)[C@@]1(O)CC[C@H]2[C@@H]3CCC4=CC(=O)CC[C@]4(C)C3=CC[C@@]21C	inactive	inactive	inactive	inactive	inactive			inactive		
CC(C)C[C@H](NC(=O)[C@@H](COC(C)(C)C)NC(=O)[C@H](Cc1ccc(O)cc1)NC(=O)[C@H](CO)NC(=O)[C@H](Cc1c[nH]c2ccccc12)NC(=O)[C@H](Cc1cnc[nH]1)NC(=O)[C@@H]1CCC(=O)N1)C(=O)N[C@@H](CCCN=C(N)N)C(=O)N1CCC[C@H]1C(=O)NNC(N)=O	inactive	inactive	inactive	inactive	inactive			inactive		
Cc1onc(-c2c(F)cccc2Cl)c1C(=O)N[C@@H]1C(=O)N2[C@@H]1SC(C)(C)[C@@H]2C(=O)O	inactive	inactive	inactive	inactive	inactive			inactive		
C[C@H](Cc1ccc(O)c(O)c1)[C@@H](C)Cc1ccc(O)c(O)c1	inactive	10.6 µM (active)	23.7 µM (active)	10.6 µM (active)	inactive			inactive		
O=P(O)(O)C(O)(Cn1ccnc1)P(=O)(O)O	inactive	inactive	inactive	inactive	inactive			inactive		
C[C@H](O)CN(C)C	inactive	inactive	inactive	inactive	inactive			inactive		
CCCn1c(=O)[nH]c(=O)c2[nH]cnc21	inactive	inactive	inactive	inactive	inactive			inactive		
CC(=O)N[C@@H](C=O)[C@H](O)[C@H](O)[C@@H](O)CO	inactive	inactive	inactive	inactive	inactive			inactive		
C/C(=C\C(=O)OCCCCCCCCC(=O)O)C[C@@H]1OC[C@H](C[C@@H]2O[C@H]2[C@@H](C)[C@H](C)O)[C@@H](O)[C@H]1O	inactive	1.5 µM (active)	1.5 µM (active)	2.37 µM (active)	inactive			inactive		
